According to PubChem BioAssay AID651568 (National Center for Advancing Translational Sciences (NCATS), 2012):
About 55 (5%) of roughly 1,200 compounds were called active. About 15% were inconclusive and are not listed. The entries come from a sample that favours actives as a whole. Unmarked numbers belong to inactive results. Calls come from the whole dose curve; as a rule, active = well fitted inhibition curve with a large enough effect; inconclusive = small, poorly fitted or top-dose-only effect; inactive = no such curve, though single readings can be large or run the other way.

Assay: qHTS Assay to Find Inhibitors of Chronic Active B-Cell Receptor Signaling: Hit Validation in Renilla Reporter Assay; note: nearly all actives have a fitted effect of over 70% in size
Settings: TMD8 IkB-Renilla luciferase reporter, NF-kB signaling; series mostly up to 57.5 µM; activity change, negative = inhibition: at the top concentration
From the text: Diffuse large B-cell lymphoma (DLBCL) is the most common category of non-Hodgkin lymphoma, with ~20,000 new cases per year in the United States. DLBCL should be regarded as a collection of different neoplasms. Microarray gene expression analysis has defined two principal types of DLBCL, named for their similarity to normal B cell stages or activation states: a germinal center B-cell (GCB) type, and an activated B-cell (ABC) type. In ABC-DLBCL, a constitutive high-level activity of the NF-kappaB family of transcription factors has been observed (1) and NF-kappaB target genes are more highly expressed in ABC primary tumors than in GCB tumors. Functional studies have shown a constitutive high-level activity of the IkappaB (inhibitor of kappa-B) kinase (IKK) complex. […] Further analysis of DLBCL primary tumors for NF-kappaB target gene expression imply that although CARD11 is required for constitutive IKK activity in all ABC-DLBCL lines, mutations in CARD11 may be the root cause of IKK activation only in lines or tumors with such mutations. In other words, CARD11 mutations may explain NF-kappaB activation in only 10% of ABC-DLBCL cases. […] This process has been termed 'chronic active BCR signaling' (CABS). The goal of this screen is to find small-molecule inhibitors of the CABS pathway found in ABC-DLBCL lines using a cell-based assay that measures IkappaBalpa stability, which has already been extensively validated in the OCI-Ly3 line (PubChem AID:445; REF: 4). […] Hits from the primary screen were tested in this orthogonal secondary assay. NIH Molecular Libraries Probe Production Network [MLPCN] NIH Chemical Genomics Center [NCGC] MLPCN Grant: R03 DA031086 PI Name: Dr. R. Eric Davis
The IkB-Photinus/Renilla reporter assay differs from the primary assay in that the reporters are constitutively expressed, and based on luciferases that are different from the click beetle luciferases and each other. These differences should help to eliminate artifactual sources of activity specific to the primary assay. This assay uses the Dual-Glo substrate from Promega; extensively validated in a 96-well format, it could be converted to a smaller-well format. All lines needed for the IkB-Photinus/Renilla assay have already been prepared and extensively validated
% is set by controls: 0 for no effect and ±100 for the full control effect; potency is the fitted concentration of half-maximal effect.

Row | SMILES | Potency | activity change, negative = inhibition [%]
1 | O=c1c2ccccc2[se]n1-c1ccccc1 | 15.1 µM (active) | 
2 | CCc1ccccc1N1C(=O)/C(=C/c2ccc(N3CCN(C)CC3)o2)C(=O)NC1=S |  | -9.48
3 | CC[C@]12CC[C@H](O)CC1=CCC1C2CC[C@]2(C)C(=O)CCC12 (stereo partly specified) |  | -2.46
4 | COc1ccc(Cc2nccc3cc(OC)c(OC)cc23)cc1OC |  | -12.3
5 | CN1C(=O)CN=C(c2ccc(Cl)cc2)c2cc(Cl)ccc21 |  | 3.92
6 | O=C1C(=O)c2cccc3cccc1c23 | 26.9 µM (active) | 
7 | COc1cc2c(c(OC)c1OC)-c1ccc(O)c(=O)cc1C(NC(C)=O)CC2 (stereo unspecified) |  | -5.2
8 | C=CC[C@@H](CC/C=C/C=C/CC/C=C\[C@@H]1CSC([C@@H]2C[C@@H]2C)=N1)OC | 30.1 µM (active) | 
9 | Cc1cc(C)c(C(=O)CN2CCOCC2)c(C)c1 |  | -9.8
10 | CCCC[C@@H](C)C[C@@H](C)C(=O)N(C)[C@@H](CC(C)C)C(=O)N[C@H](C(=O)N(C)[C@H](C(=O)N1C[C@@H](O)C[C@H]1C(=O)N1C(=O)C=C[C@@H]1C)C(C)C)C(C)OC(C)=O (stereo partly specified) | 26.9 µM (active) | 
11 | COc1cc2c3cc1Oc1cc(ccc1O)C[C@@H]1c4c(cc(OC)c(O)c4Oc4ccc(cc4)C[C@H]3N(C)CC2)CCN1C | 23.9 µM (active) | 
12 | C/C(=N\N1CCCCC1)c1c(O)[nH]c(=O)[nH]c1=O |  | -0.419
13 | CCCCOCCCn1c(N)c(C(=O)OCCOC)c2nc3ccccc3nc21 |  | -1.2
14 | COc1cc2c(c(OC)c1OC)-c1ccc(O)cc1[C@@H](NC(C)=O)CC2 |  | -2.7
15 | COc1cc(C2c3cc4c(cc3CC3COC(=O)C32)OCO4)cc(OC)c1OC (stereo unspecified) |  | -14.9
16 | C#CCOc1cc(C2C3=C(COC3=O)Nc3cc4c(cc32)OCO4)ccc1OC (stereo unspecified) |  | -16.5
17 | COc1ccc(-c2nn(CCC#N)cc2C(=O)Nc2ccc(C(C)=O)cc2)cc1[N+](=O)[O-] |  | 2.38
18 | CCNC(=O)[C@H]1O[C@@H](n2cnc3c(N)ncnc32)[C@H](O)[C@@H]1O |  | -8.48
19 | COc1ccc(C=C2C(=O)N(C)C(=O)N(C)C2=O)cc1COc1ccc(NC(C)=O)cc1 |  | -13.9
20 | CC(C)CCCn1c(O)c(/C=C2/C=CC=N2)c(=O)[nH]c1=O |  | -20.5
21 | COc1ccc(C(=O)Oc2cccc3cccnc23)cc1S(=O)(=O)N1CCOCC1 |  | -25.8
